TROY NFkB inh: inhibitors of TROY-dependent NF-kB signaling | AID 1347056 | inhibition, % at 10 µM | Q293 LMP1-TROYcd NF-kB luciferase reporter, 4 h | 360,000 compounds, 0.98% hits;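 active means compounds whose plate-normalised and pattern-corrected inhibition of the luciferase reporter signal at the single screening dose is 50% or more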
LMP1 NFkB inh: Epstein-Barr LMP1 NF-kappaB reporter inhibition; LMP1-induced NF-kappaB luciferase reporter cells, luminescence; inhibition, % at 12.5 µM; 350,000 compounds, 0.69% hits; AID 504558; in the data active means inhibition above about 41%; inconclusive means no clear call, values can overlap the other calls;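 further: 0% = neutral control wells and 100% = reference inhibitor control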
TWEAK Fn14 block: blocks TWEAK-Fn14 interaction in a reporter cell assay. TWEAK-stimulated Fn14 reporter cells, luciferase luminescence, 8 h. 360,000 compounds, 2% hits. inhibition, % at 10 µM; in the data active means inhibition above about 50%
LGR2 inh: blocks bursicon-induced cAMP signaling via Drosophila LGR2; HEK293 LGR2, CRE-luciferase, bursicon-stimulated, 4 h; inhibition, % at 9.99 µM; 380,000 compounds, 0.35% hits;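 active means drop in luminescence signal, shown as inhibition above about 50% in the replicate tests, limit read from the data, passing the limit was not always enough; inconclusive means probably only some replicates passing the limit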;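 further: agonist challenge used bursicon conditioned medium at about half maximal strength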
EWS-Fli inh: blocks EWS/Fli oncoprotein-driven transcription; inhibition, % at 12.6 µM; A673 NR0B1-luciferase reporter, viability-normalised; 350,000 compounds, 0.67% hits;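 active means mean inhibition of at least 50% after viability correction, with every replicate also passing that limit; inconclusive means mean reaches 50% but only one of two replicates passes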;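 further: firefly luciferase signal divided by Alamar Blue viability fluorescence both relative to DMSO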
The depositor's hits bear a star; ? = inconclusive; nt = no result given. Compounds with a hit are over-represented: about 2.5% of the library has one in this group of screens.

SMILES	TROY NFkB inh	LMP1 NFkB inh	TWEAK Fn14 block	LGR2 inh	EWS-Fli inh
O=C(Nc1nc2c(s1)CCCC2)c1ccc(S(=O)(=O)N2CCCc3ccccc32)cc1	17	-50	69*	23	nt
COc1ccccc1CNC(=O)/C=C/C(=O)O	17	5	-2	14	-9
COc1cc(C(C[N+](=O)[O-])c2c(N)n(C)c(=O)n(C)c2=O)ccc1O (configuration not stated)	32	9	28	nt	34
O=C(Nc1cc(Sc2ccccn2)cc([N+](=O)[O-])c1)c1cccc(F)c1	28	-3	65*	3	nt
Cn1c(/C=C/c2ccccc2)nc2ccccc21	31	47*	83*	80*	59*
C=C1C(=O)[C@]23C[C@H]1CCC2[C@@]1(C)C(C[C@@H]3O)[C@](C)(C(=O)OC)CC[C@@H]1O (some centres not stated)	59*	nt	98*	69*	59*
C=CCN1C=CC(=C/C=C(/C#N)C(=O)OCC)C=C1	-22	4	50*	nt	nt
CN1C(=O)c2cc(NC(=O)C3CCCC3)ccc2OC[C@@H]2O[C@@H](CC(=O)O)CC[C@H]21	nt	nt	nt	-9	-11
CCC(=O)N1C[C@H](O)COC[C@H]2O[C@H](CC(=O)NCC3CCCCC3)CC[C@@H]21	nt	nt	nt	-10	0
CCOc1ccc(NC(=O)c2ccccn2)cc1	72*	65*	95*	95*	78*
COc1ccccc1Cc1c(-c2cccc(Br)c2)nc2c(C)cc(Br)cn12	1	nt	37	1	-45
Cc1ccc2nc(-c3ccc(NC(=S)NC(=O)CC(C)C)cc3)sc2c1	-43	-34	-6	nt	nt
CC(=O)N1[C@@H]2c3ccc(-c4ccc(F)cc4)c(=O)n3C[C@@H]2[C@@H](CO)[C@@H]1C(=O)N(C)C	nt	nt	nt	-13	3
N#Cc1ccccc1CSc1ccc(-c2nc3ccccc3[nH]2)cn1	59*	-10	59*	nt	nt
Cn1c(C(=O)OCC(=O)NCCc2ccccc2)cc2sccc21	-4	-4	53*	3	0
CCCN(C)C[C@H]1Oc2ncc(C#CCC(C)C)cc2C(=O)N([C@@H](C)CO)C[C@H]1C	nt	nt	nt	6	19
COC(=O)c1cc(Br)c(=O)n(Cc2ccco2)c1	nt	3	78*	nt	nt
Cc1ccc(S(=O)(=O)N(C)C[C@@H]2Oc3ccc(NC(=O)CCC(F)(F)F)cc3C(=O)N([C@@H](C)CO)C[C@H]2C)cc1	nt	nt	nt	0	0
COC(=O)c1nc(NNC(=O)c2ccccc2)sc1-c1ccccc1	-6	-4	82*	-11	4
CN(C)C(=O)CSc1cccc2cccnc12	6	-37	96*	nt	nt
CCOC(=O)C1CCCN(c2ncnc3c2cnn3-c2ccc(OC)cc2)C1 (configuration not stated)	-9	7	17	-38	nt
CCCNC(=O)N1[C@H](CO)[C@H]2c3ccccc3N(C(=O)Nc3cccc(F)c3)C[C@H]21	nt	nt	nt	-10	-6
COCCOC(=O)N1C(=O)[C@@]2(c3cc(C#CCCO)ccc31)[C@H](C(=O)N1CCN(c3ncccn3)CC1)[C@H]1C(=O)O[C@H](c3ccccc3)[C@H](c3ccccc3)N1[C@@H]2c1ccccc1OCCO	nt	nt	nt	nt	-6
CC1=C(C(=O)OCC(C)C)C(c2ccccc2Cl)NC(=O)N1C (configuration not stated)	-11	-5	-24	5	-7
COc1ccc(OC)c(NC(=O)Nc2cccnc2)c1	-13	-3	52*	15	1
SMILES	TROY NFkB inh	LMP1 NFkB inh	TWEAK Fn14 block	LGR2 inh	EWS-Fli inh
Cc1cc(C(=O)Nc2nc3c(s2)CCCC3)no1	-2	20	61*	nt	nt
O=C(CSCc1cccc(CSCC(=O)Nc2ccc3ccccc3c2)n1)Nc1ccc2ccccc2c1	38	-4	67*	nt	nt
C[C@@H]1CN([C@@H](C)CO)C(=O)c2cc(-c3cccc(C#N)c3)cnc2O[C@@H]1CN(C)C(=O)C1CCC1	nt	nt	nt	6	1
CN(C)CCCN1C(=O)c2cccc3cccc(c23)C1=O	-39	-41	-12	-3	-15
COc1ccc(C(=O)Cn2c(NCCCO)nc3ccccc32)cc1	0	2	9	29	-8
CC(=O)c1ccc(N=Nc2ccc(N(C)C)cc2)cc1	54*	18	104*	nt	26
O=C1c2ccccc2S(=O)(=O)N1Cc1nc2ccccc2s1	79*	76*	103*	nt	nt
O=C(O)CCn1cc(/C=C\C(=O)c2ccc(Cl)cc2)c(-c2cccc(Br)c2)n1	21	-6	64*	11	-2
O=C(N/N=C/c1c[nH]c2ccccc12)c1ccc(Br)cc1	-39	-12	10	-59	-53
O=C(N/N=C/c1cn(-c2cccs2)nc1-c1ccccc1)c1ccccc1Br	-29	-42	41	nt	-17
Cc1ccc(CSc2nccc(-c3c(C)nc4ccccn34)n2)cc1	41	nt	57*	14	56*
COc1cccc(-c2cnc(C(O)c3ccccc3)[nH]2)c1 (configuration not stated)	57*	nt	63*	nt	-34
CCOc1ccc(S(=O)(=O)N2CCN=C2c2ccccc2)cc1	12	1	25	16	55*
Clc1ccc(Cn2ncc3c(N4CCCCC4)ncnc32)cc1	12	-5	22	nt	nt
O=C(Nc1ccc2c(c1)OCCO2)c1cc2ccccc2o1	2	1	31	?	4
C=CCn1c(C)cc(C(=O)Cn2ncc(Cl)c(Cl)c2=O)c1C	-23	-47	48	nt	55*
CC(C)NC(=O)N(C)C[C@H]1Oc2cc(Br)ccc2S(=O)(=O)N([C@@H](C)CO)C[C@@H]1C	nt	nt	nt	-10	-7
CCOC(=O)c1nc2sc(C)c(C)c2c(=O)[nH]1	-19	1	1	-3	-11
O=C(Nc1cccnc1)c1cc(-c2ccccc2)on1	-13	3	19	nt	nt
NNC(=O)CSc1cccc2cccnc12	6	-3	5	14	nt

Screens (PubChem)
